# Measurements reported in PubChem BioAssay (NCI).
# This is part of a sample that, as a whole, favours compounds with a hit. Of some 83,000 tested, about 20% had one in any assay.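 In brief: 96-well plates, 48 h treatment, single concentration, percent growth endpoint.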 Values without a mark were called inactive. Calls of active or inactive are those of the source. The calls were made as follows: active = growth percent below 10; inactive = the rest.
# Columns and labels:
# Assay in all cases: NCI-60 one-dose screen, 48 h (100 = growth as untreated, 0 = no growth, -100 = all killed)
# Settings in all cases: 10 µM unless noted
# [1] = system: NCI-H23 lung
# [2] = system: NCI-H226 lung
# [3] = system: NCI-H322M lung
# [4] = system: HOP-62 NSCLC
# [5] = system: NCI-H460 lung
# [6] = system: HOP-92 NSCLC
# [7] = system: NCI-H522 lung
# [8] = system: A549/ATCC NSCLC
# [9] = system: 786-0 renal
# [10] = system: COLO 205 colon
# [11] = system: DU-145 prostate
# [12] = system: K-562 leukemia
# [13] = system: MALME-3M melanoma
# [14] = system: MDA-MB-231 breast
# [15] = system: RXF 393 renal
# [16] = system: SF-268 CNS
# [17] = system: SF-295 CNS
# [18] = system: SF-539 CNS
# [19] = system: UACC-257 melanoma
# [20] = system: M14 melanoma
Compound,growth [1],growth [2],growth [3],growth [4],growth [5],growth [6],growth [7],growth [8],growth [9],growth [10],growth [11],growth [12],growth [13],growth [14],growth [15],growth [16],growth [17],growth [18],growth [19],growth [20]
O=C(/C=C/c1cccc(Cl)c1)c1ccc(O)c(CN2CCN(c3cc4c(cc3F)c(=O)c(C(=O)O)cn4C3CC3)CC2)c1,56.4%,62%,37.8%,37.2%,44%,21.8%,17.3%,25.8%,33.6%,136%,34.6%,20.4%,44.1%,70.5%,39.5%,36.9%,43.5%,40.9%,80.5%,43%
O=C(/C=C/c1cccc([N+](=O)[O-])c1)c1ccc(O)c(CN2CCN(c3cc4c(cc3F)c(=O)c(C(=O)O)cn4C3CC3)CC2)c1,37.3%,60.8%,61.4%,43.7%,37.1%,59%,16.3%,32.2%,-11.2% (active),60.1%,22%,6.49% (active),78.2%,54.4%,-12.4% (active),43.2%,50.1%,12%,63.1%,9.3% (active)
COc1cccc(/C=C2\Oc3cc(OCCN4CCCC4)ccc3C2=O)c1,92.2%,99.2%,92.7%,96.3%,93.8%,69.6%,94.5%,99%,95.8%,93.8%,98.5%,-26.9% (active),104%,96.3%,97.5%,91.8%,105%,88.9%,111%,98.7%
CC(C)(O)c1cn(CCCCN2C(=O)C(=O)c3ccccc32)nn1,95.8%,94.8%,108%,94.8%,102%,102%,87.4%,99.7%,98.3%,112%,113%,94.3%,105%,99.7%,104%,99.7%,102%,96.4%,103%,97.7%
CC(C)C[C@@H](NC(=O)[C@@H](Cc1ccccc1)NC(=O)c1cnccn1)B1Oc2ccc(C[C@H](NC(=O)[C@H](Cc3ccc4c(c3)OB([C@@H](CC(C)C)NC(=O)[C@@H](Cc3ccccc3)NC(=O)c3cnccn3)O4)NC(=O)[C@@H](N)CC3CCC4OB([C@@H](CC(C)C)NC(=O)[C@@H](CC5CCCCC5)NC(=O)C5CNCCN5)OC4C3)C(=O)NCCCC[C@@H]3NC(=O)[C@@H](Cc4ccccc4)NC(=O)[C@H](CC(=O)O)NC(=O)CNC(=O)[C@H](CCCNC(=N)N)NC3=O)cc2O1 (stereo not given in full),-41.3% (active),-50.2% (active),-8.33% (active),-43.2% (active),-54.8% (active),-74.1% (active),-43.4% (active),-49.5% (active),-12.6% (active),-72.6% (active),-44.8% (active),-0.546% (active),-20.3% (active),-7.69% (active),-89.2% (active),-52.7% (active),-68.6% (active),-37.6% (active),-11.7% (active),0.189% (active)
COc1cc2c(cc1-c1c(C)noc1C)ncc1nc(C3CCOCC3)n([C@@H](C)COC(F)F)c12,64.6%,58.2%,48.3%,35%,61%,31.8%,33.9%,42.4%,49.6%,26.9%,73.1%,34.2%,66.3%,42.8%,59.4%,70.8%,52%,31.8%,36.7%,41%
COc1cccc(-c2nn(C(C)(C)C)cc2-c2ccnc(NCCCNS(=O)(=O)c3cccc4ccccc34)c2)c1,109%,109%,111%,103%,104%,104%,95.6%,104%,103%,115%,107%,104%,114%,106%,109%,108%,101%,113%,110%,101%
Cn1nc(N)c2cc([C@@H]3Nc4ccc5[nH]ncc5c4[C@H]4C5CCC(C5)[C@@H]34)ccc21 (stereo not given in full),26.9%,30.6%,48.9%,46.9%,2.68% (active),105%,17.9%,28.5%,34.7%,2.47% (active),18.8%,9.76% (active),52.7%,48.5%,-11.1% (active),42.5%,9.61% (active),-15.5% (active),77.4%,3.16% (active)
C#CCOc1ccc2ncnc(Nc3cccc(CNC(=O)C=C)c3)c2c1,104% [8.25 µM],77.3% [8.25 µM],105% [8.25 µM],108% [8.25 µM],101% [8.25 µM],93.3% [8.25 µM],91.9% [8.25 µM],102% [8.25 µM],93.1% [8.25 µM],111% [8.25 µM],108% [8.25 µM],104% [8.25 µM],109% [8.25 µM],101% [8.25 µM],79.4% [8.25 µM],86.2% [8.25 µM],102% [8.25 µM],99.9% [8.25 µM],106% [8.25 µM],103% [8.25 µM]
CCOC(=O)c1csc(NC(=O)COc2cccc(/C=C3\CSc4ccccc4C3=O)c2)n1,9.12% (active),98.1%,97.1%,80.1%,98.4%,-79.1% (active),-39.2% (active),97.2%,87.1%,87.9%,87.1%,-64.3% (active),-52.6% (active),59.2%,64.9%,-37.2% (active),93.7%,-89.1% (active),84.5%,-58.5% (active)
Cn1cc(C(=O)c2nc(-c3c[nH]c4ccccc34)no2)c2ccccc21,65.6%,57.3%,68.2%,78.9%,35.2%,63.8%,56.5%,73.7%,98.4%,56%,102%,37.9%,58.4%,69.8%,90.1%,92.1%,68.5%,91.7%,83.9%,64.5%
O=S(=O)(Nc1ccc(Cl)c(F)c1)c1ccc(-c2cnc(C3CC3)o2)cc1,25.2%,58.6%,39.7%,32.5%,13.5%,42%,-15.8% (active),30.1%,42.6%,1.76% (active),16.6%,12.3%,35.3%,37.8%,-7.66% (active),52.1%,10.3%,-15.5% (active),52.9%,19.5%
Cc1ccc(NS(=O)(=O)c2ccc(-c3cnc(C4CC4)o3)cc2)cc1C,21.2%,47.6%,42.7%,33.7%,12.3%,29.6%,-7.94% (active),27.1%,43.4%,-10.1% (active),14.4%,9.36% (active),42.6%,40.1%,-3.66% (active),52%,10.3%,-13.6% (active),49.8%,25.6%
O=C1Nc2cc(-c3ccc(O)cc3)ccc2/C1=C/c1ccc[nH]1,-16% (active),3.63% (active),6.56% (active),24.4%,2.66% (active),10.8%,1.89% (active),9.14% (active),10.9%,13.7%,1.75% (active),3.69% (active),15.3%,13.2%,-27.3% (active),21.7%,-20.7% (active),-14.6% (active),20%,10.9%
